The values below come from PubChem BioAssay (NCI).

Several values for one entry are separate records, joined by “and”; a condition that tells them apart may be missing. Identical values can stand only once. About 83,000 compounds went through this panel and 20% of them were active in at least one assay; those are over-represented in the sample as a whole.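 Cell lines were cultured in 96-well plates, exposed to a single compound concentration, and assessed for percent growth 48 hours later.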 Activity calls are given as the source filed them.

For one experiment, the system named is NCI/ADR-RES ovarian. Put plainly: NCI-60 one-dose screen, 48 h (100 = growth as untreated, 0 = no growth, -100 = all killed). The following applies: 0.01 µM. Here is the method: Growth inhibition of the NCI/ADR-RES human […] tumor cell line is measured as a screen for anti-cancer activity. Cells are grown in 96 well plates and exposed to the test compound for 48 hours. Compounds are tested at a single concentration, which is 10^-5 M for most compounds. The reported endpoint is percent growth (GI% or GIPRCNT), where numbers from 0 - 100% represent growth inhibition, and numbers from -100% - 0 represent cell death. For example, a value of 40 represents 60% growth inhibition. A value of 0 means no net growth occurred over the course of the experiment. A value of -40 indicates 40% of cells at the beginning of the experiment died by the end of the experiment. A value of -100 means all cells are dead at the end of the experiment.
NCI-60 Human Tumor Cell Lines Screen was performed using the standard one-dose NCI protocol, which is described in more detail at https://dtp.cancer.gov/discovery_development/nci-60/default.htm.
Compounds with GIPRCNT values below 10 were considered active. Activity score was based on GIPRCNT using the following formula: […]
Score is 0 for GIPRCNT values of 100 or above, 50 for GIPRCNT values of 0, and 100 for GIPRCNT values of -100.
`CC(=O)O[C@H]1C(=O)[C@@]2(C)[C@H]([C@H](OC(=O)c3ccccc3)[C@]3(O)C[C@H](OC(=O)[C@H](O)[C@@H](NC(=O)c4ccccc4)c4ccccc4)C(C)=C1C3(C)C)[C@]1(OC(C)=O)CO[C@@H]1C[C@@H]2O`: the growth was 92.8% (inactive).

The same experiment, now with this note: 2.5 µM.
In the case of `CC(=O)O[C@H]1C(=O)[C@@]2(C)[C@H]([C@H](OC(=O)c3ccccc3)[C@]3(O)C[C@H](OC(=O)[C@H](O)[C@@H](NC(=O)c4ccccc4)c4ccccc4)C(C)=C1C3(C)C)[C@]1(OC(C)=O)CO[C@@H]1C[C@@H]2O`, the growth was 50.7% (inactive).

The same experiment, now with this note: 5 µM.
For `CC(=O)O[C@H]1C(=O)[C@@]2(C)[C@H]([C@H](OC(=O)c3ccccc3)[C@]3(O)C[C@H](OC(=O)[C@H](O)[C@@H](NC(=O)c4ccccc4)c4ccccc4)C(C)=C1C3(C)C)[C@]1(OC(C)=O)CO[C@@H]1C[C@@H]2O`, the growth is 25.9% (inactive).

The experiment is the same for the next values; noted with them: 10 µM.
With `CC(=O)O[C@H]1C(=O)[C@@]2(C)[C@H]([C@H](OC(=O)c3ccccc3)[C@]3(O)C[C@H](OC(=O)[C@H](O)[C@@H](NC(=O)c4ccccc4)c4ccccc4)C(C)=C1C3(C)C)[C@]1(OC(C)=O)CO[C@@H]1C[C@@H]2O`, the growth is -0.311% (active) and 9.92% (active).

As to `O=C1c2ccccc2CCC1(Br)Br`, the growth was 19.3% (inactive).

In the case of `O=C(O)c1ccccc1.[Ag]`, the growth was 93.2% (inactive).

As to `COc1ccc2c(c1)[nH]c1c(/C=C/c3ccccc3)nccc12`, the growth was 53.4% (inactive).

`COc1ccc(N)c2c1C(=O)c1ccccc1C2=O`: the growth was 110% (inactive).

As to `O=C(NC(=S)Nc1ccccn1)c1ccccc1`, the growth was 55.3% (inactive).

Regarding `CCC(=O)Oc1ccc(/C=N/NC(N)=S)nc1`, the growth is 25.1% (inactive).

`O=Nc1ccc(Nc2ccccc2)cc1`: the growth is 87.9% (inactive).

Take `O=C1C=CC(=O)N1c1ccc(N2C(=O)C=CC2=O)cc1`: the growth was 102% (inactive).

In the case of `O=[N+]([O-])c1cc(S(=O)(=O)Nc2ccccc2)ccc1Cl`, the growth was 99.6% (inactive).

Consider `COc1ccc2oc(-c3ccc(Cl)cc3)c(N3CCN(C)CC3)c2c1`, for which the growth is -10.9% (active).

In the case of `COc1cccc(C(c2cc3c(cc2O)OCO3)N2CCOCC2)c1OC` (stereo not given), the growth was 104% (inactive).

Regarding `Cc1cc(Cl)ccc1NC(=O)/C(Cl)=C1/Sc2ccccc2NC1=O`, the growth was 87.6% (inactive).

Take `S=P(N1CC1)(N1CC1)N1CC1`: the growth is 107% (inactive) and 88.6% (inactive).

On to `CN(C)c1ccc(/C=C/c2ccnc3ccccc23)cc1N`, for which the growth was 68% (inactive).

For `Cc1cc(N=C2C=CC(=[N+](C)C)C=C2)c(N)cc1N`, the growth is 80.4% (inactive).

On to `ClCCn1c(CCl)nc2ccc(Cl)cc21`, for which the growth was 2.35% (active).

As for `Cn1c2nc3ccccc3c-2nc2ccccc21`, the growth is 99.3% (inactive) and 93.6% (inactive).

With `CN(C)CCNc1cccc2sc3ccc(O)cc3c(=O)c12`, the growth was 45% (inactive).

Consider `CC[C@@]1(OC(=O)CN(C)C)C(=O)OCc2c1cc1n(c2=O)Cc2cc3c(N)cccc3nc2-1`, for which the growth was 5.59% (active).

`O=S(=O)(c1cc(Cl)ccc1O)c1cc(Cl)ccc1O`: the growth is 91.9% (inactive).

With `Cc1cc(O)c2c(c1O)C(=O)C13C(=C2O)C(=O)C2C(O)C1C1C(O)C3C(=O)C3=C(O)c4c(O)cc(C)c(O)c4C(=O)C321` (stereo not given), the growth is -17% (active).

Take `Cc1cc(C)c(N2C(=O)CC(Sc3ccccc3N)C2=O)c(C)c1` (stereo not given): the growth is 75% (inactive).

`N#CC(=C1C=CC(=NO)C=C1)c1ccccc1`: the growth was -37.2% (active).

For the compound `Cn1ncc2cc3c(Nc4ccc(Cl)cc4)cccc3nc21`, the growth was 89.1% (inactive).

Turning to `CCOC(=O)[C@]1(Br)CC[C@@]1(Br)C(=O)OCC`, the growth was 107% (inactive).

Turning to `O=C(CNS(=O)(=O)Cc1ccccc1)NNc1ccccc1`, the growth was 67% (inactive).

With `N#C/C(=C/N1C(=O)/C(=C/c2ccc([N+](=O)[O-])cc2)SC1=S)c1nc2ccccc2s1`, the growth is 92.3% (inactive).

In the case of `COc1ccc(C(C#N)=C2C=CC(=NO)C=C2)cc1`, the growth was 94.8% (inactive).

Turning to `S=C1SCN(CCc2ccccc2)CN1CCc1ccccc1`, the growth is 102% (inactive).

`Nc1nc(N)c2cc(Sc3ccc4ccccc4c3)ccc2n1`: the growth is 43.9% (inactive).

Regarding `O=C1C(Cl)=C(Cl)C(Cl)(Cl)C(Cl)C1(Cl)Cl` (stereo not given), the growth is 104% (inactive).

Consider `C=C1N(C)c2ccc(Cl)cc2C1(C)C`, for which the growth was 95.8% (inactive).

`O=C1c2cccc3cc([N+](=O)[O-])cc(c23)C(=O)N1CCN1CCCC1`: the growth is -2.54% (active).

As to `NCc1c(O)ccc2ccccc12`, the growth was 103% (inactive).

Take `CC1CCC2(C(=O)O)CCC3(C)C(=CCC4C5(C)CC(O)C(O)C(C)(CO)C5C(O)CC43C)C2C1C` (stereo not given): the growth was 99.4% (inactive).

Staying with this experiment, now noted: 100 µM.
In the case of `S=P(N1CC1)(N1CC1)N1CC1`, the growth is 40.3% (inactive).
